The panel holds about 83,000 compounds, 20% with a hit somewhere; the sample as a whole holds those more often.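 How to read the values: 0–100, growth inhibition (40 = 60% inhibited); 0, no net growth; -100 to 0, cell death (-40 = 40% of starting cells died; -100 = all dead).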 The source made the active and inactive calls.
The compounds below were run on OVCAR-8 ovarian (assay: NCI-60 one-dose screen, 48 h (100 = growth as untreated, 0 = no growth, -100 = all killed)). Settings: 10 µM unless noted.
Description: Growth inhibition of the OVCAR-8 human tumor cell line is measured as a screen for anti-cancer activity. Cells are grown in 96 well plates and exposed to the test compound for 48 hours. Compounds are tested at a single concentration, which is 10^-5 M for most compounds. The reported endpoint is percent growth (GI% or GIPRCNT), where numbers from 0 - 100% represent growth inhibition, and numbers from -100% - 0 represent cell death. For example, a value of 40 represents 60% growth inhibition. A value of 0 means no net growth occurred over the course of the experiment. A value of -40 indicates 40% of cells at the beginning of the experiment died by the end of the experiment. A value of -100 means all cells are dead at the end of the experiment.
NCI-60 Human Tumor Cell Lines Screen was performed using the standard one-dose NCI protocol, which is described in more detail at https://dtp.cancer.gov/discovery_development/nci-60/default.htm.
Compounds with GIPRCNT values below 10 were considered active. Activity score was based on GIPRCNT using the following formula: […]
Score is 0 for GIPRCNT values of 100 or above, 50 for GIPRCNT values of 0, and 100 for GIPRCNT values of -100.
In the case of `O=C(NNc1nc2c(F)cccc2n2cccc12)c1cnccn1`, the growth is reported as 21.1% (inactive).
In the case of `Nc1c(S(=O)(=O)O)cc2c3c(cccc13)C(=O)OC2=O`, the growth is reported as 97.6% (inactive).
For `CCOC(=O)[C@@H]1CCCN(S(=O)(=O)c2ccc(S(=O)(=O)N(CC)CC)c(F)c2)C1`, the growth was 77.8% (inactive).
For `N#Cc1cc(-c2nc3ccccc3s2)c(=O)n(NS(=O)(=O)c2ccccc2)c1N`, the growth was 106% (inactive).
For `CCCCOc1ccc(/C=N/Nc2cc(C)nc3ccc(Br)cc23)cc1`, the growth was -50.1% (active).
With `COc1cc(/C=N/NC(=O)c2cnn3c2NC(c2ccccc2)C3)ccc1Oc1ccccc1` (stereo not given) the growth was 30.7% (inactive).
In the case of `CCOC(=O)Oc1c(OC)cc(C(=O)c2ccc(OC)c(O)c2OC)cc1OC`, the growth is reported as 28.5% (inactive).
`CN(C)CCC(=O)c1ccc([N+](=O)[O-])cc1` was tested, and the growth was 110% (inactive).
With `CNCCOc1nc2c3cnccc3cc(-c3cc(OC)c(OC)c(OC)c3)c2c2ccncc12` the growth was -37.3% (active).
For `CCc1ccc(CNc2ccc(N3CCOCC3)c(C(=O)O)c2)cc1`, the growth was 102% (inactive).
In the case of `N#CC(C#N)=Cc1cc2ccccc2nc1Oc1ccc(C(F)(F)F)cc1`, the growth is reported as 92.5% (inactive).
`CCNC(=O)Oc1ccc(/C(=C(\C)c2ccccc2)c2ccc(OCCN3CCCCC3)cc2)cc1` was tested, and the growth was 73.6% (inactive).
`O=C(CCN1CCCC1)Nc1ccc2c(Nc3ccc(Br)cc3)c3ccccc3nc2c1` was tested, and the growth was 5.94% (active).
`N#Cc1cccc(-c2ccc3c(c2)NC(=O)/C3=C\c2ccc[nH]2)c1` was tested, and the growth was 85.9% (inactive).
In the case of `CCCCC[n+]1ccc(SCC(=O)N(C)c2ccc(Oc3ccccc3)cc2)c2ccccc21`, the growth is reported as 98.4% (inactive).
With `Cc1ccc(-n2c3c(c(-c4ccccc4)c2-c2ccccc2)C2=NCCN2C=N3)cc1` the growth was 75.2% (inactive).
With `c1ccc2c(-c3c[nH]c4ccccc34)c3c(cc2c1)[nH]c1ccccc13` the growth was 90.7% (inactive).
`CCCC/C=N/NC(=S)NCc1ccccc1` was tested, and the growth was 97.5% (inactive).
`COc1ccc(OC)c(CCn2cncc2-c2c[nH]c3ccccc23)c1` was tested, and the growth was 89.4% (inactive).
`Fc1ccc(-c2cn3c(nc4ccccc43)c(-c3ccccc3)n2)cc1` was tested, and the growth was 73.7% (inactive).
In the case of `C#CCNC(=O)[C@H](Cc1ccccc1)NC(=O)[C@]12CC[C@@H](C(=C)C)[C@@H]1[C@H]1CC[C@@H]3[C@@]4(C)CCC(=O)C(C)(C)[C@@H]4CC[C@@]3(C)[C@]1(C)CC2`, the growth is reported as 86.8% (inactive).
With `CC(=O)O[C@@H]1C2CCC3C(CC[C@@]4(C)C3CC[C@@H]4C(C)N(C)C)[C@@]2(C)CC[C@@H]1NC(=O)C=C(C)C` (stereo not given in full) the growth was 44.3% (inactive).
For `Cc1ccc(-c2csc(NC(=O)CSc3nc(-c4ccccc4)cc(=O)[nH]3)n2)cc1`, the growth was 94.2% (inactive).
With `CSc1nc2sc3cccc(Cl)c3n2c(=N)c1C#N` the growth was 99.3% (inactive).
For `Nc1n[nH]c2cccc(C#Cc3cccc(C(=O)Nc4cccc(C(F)(F)F)c4)c3)c12`, the growth was 76.3% (inactive).
In the case of `O=C(Cn1c[n+](CC(=O)c2ccc(-c3ccccc3)cc2)c2ccccc21)Nc1cccc2cccnc12`, the growth is reported as 20% (inactive).
For `O=C(NO)c1ccc(-n2nc(-c3ccccc3)c3ccccc32)cc1`, the growth was 32.6% (inactive).
In the case of `O=C(/C=C(/C=C/c1csc2ccccc12)OB(F)F)/C=C/c1csc2ccccc12`, the growth is reported as -9.55% (active).
In the case of `COc1ccc(CC(C)=C(c2ccc(OCCN3CCCCCC3)cc2)c2ccc(OCCN3CCCCCC3)cc2)cc1`, the growth is reported as -78.1% (active).
For `O=Cc1ccc(-c2cn3ccnc3c(-c3ccc4ncn(Cc5ccccc5)c4c3)n2)cc1`, the growth was 56% (inactive).
In the case of `O=C1Nc2cc(-c3cccc(O)c3)ccc2/C1=C/c1ccc[nH]1`, the growth is reported as 26.6% (inactive).
In the case of `COc1cc(-c2n/c(=C\c3c(O)[nH]c4ccc(Cl)cc34)cc3c2=Nc2ccccc2-3)ccc1F`, the growth is reported as -50.7% (active).
With `O=C(CCN1CCCC1)c1ccc([N+](=O)[O-])cc1` the growth was 101% (inactive).
For `Cn1ccc2c1CC1CN(Cc3ccco3)C(=O)C1C2C(=O)O` (stereo not given), the growth was 106% (inactive).
For `O=C(/C=C/c1c(-c2ccc(Cl)cc2)nn(-c2ccccc2)c1C(F)(F)F)c1ccc(Cl)cc1`, the growth was 77.8% (inactive).
`CNCCn1c(=O)c2cc(OC)c(OC)cc2c2ccc3cc4c(cc3c21)OCO4` was tested, and the growth was 10.2% (inactive).
For `Oc1ccc(C(c2ccc(O)cc2)c2ccc(Br)cn2)cc1`, the growth was 2.17% (active).
In the case of `CCN1C(=O)N(CC)C2Nn3c(s/c(=C\c4ccc(OC)cc4)c3=O)=NC21` (stereo not given), the growth is reported as 67.3% (inactive).
For `COc1cc2cc(Oc3cccc(NC(=O)Nc4cc(C(F)(F)F)cc(C(F)(F)F)c4)c3)c(C)nc2cc1OC`, the growth was 14.2% (inactive).
For `COc1cc(OC)cc(C(=O)C[n+]2cccc3cc[nH]c32)c1`, the growth was 103% (inactive).

Reference: PubChem BioAssay (NCI)
